Screening results from PubChem.
TDP1 cell noCPT – qHTS for Inhibitors of human tyrosyl-DNA phosphodiesterase 1 (TDP1): qHTS in cells in absence of CPT. Potency, µM (highest dose often 46.2 µM), for the others: at the highest dose activity change, negative = growth inhibition, usual class: inhibitors. DT40 Tdp1-/- hTDP1 cells, no CPT, ATP luminescence, 48 h. AID 686978, 2013. 420,000 tested, 15% active; also: potency is read from the fitted curve at half-maximal effect; nearly all actives have a fitted effect of over 55% in size
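Camptothecin absent (DMSO only). Human TDP1-complemented DT40 knockout cells, 400 cells/well, 37 °C for minimum 48 hr; ATP measured via CellTiter-Glo, 30 min dark incubation, luminescence.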
HT1080NT lethal – kills 2HG-producing HT-1080-NT fibrosarcoma cells; 360,000 tested, 1.6% active; Potency, µM (highest dose often 46.1 µM), without a hit: at the top dose activity, negative = less viability, actives largely listed as cytotoxic; AID 686970; HT-1080-NT fibrosarcoma viability, CellTiter-Glo ATP luminescence, 48 h;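 also: NT is the 2HG producing partner of a matched IDH1 knockdown line; potency is read from the fitted curve at half-maximal effect; 0% = DMSO-treated cells and -100% = media-only wells without cells; nearly all actives have a fitted effect of over 55% in size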
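750 cells/well, RPMI + 5% FBS; 2 h settle, compound pin-transfer, 48 h at 37 degrees C. CellTiter-Glo 10 min RT, luminescence. Normalized to DMSO and media-only wells.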
DT40 TDP1 CPT – growth inhibition of DT40 Tdp1-/-;hTDP1 cells with camptothecin (screen for TDP1 inhibitors). 420,000 tested, 12% active. chicken DT40 Tdp1-/-;hTDP1 cells + 20 nM CPT, ATP luminescence, 48 h. Potency, µM (highest dose often 46.2 µM), for inactives: top-dose activity change, negative = growth inhibition, actives largely listed as inhibitors; also: potency is read from the fitted curve at half-maximal effect; nearly all actives have a fitted effect of over 55% in size
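Chicken DT40 Tdp1-/- cells stably complemented with human TDP1 were seeded at 400 cells/well in medium containing 20 nM camptothecin, exposed to pin-transferred compounds, and grown at 37 °C for at least 48 hr. Viability was read as ATP luminescence.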
HT1080 IDH1KD tx – kills HT-1080 cells with IDH1 knockdown; Potency, µM (highest dose often 46.1 µM), for inactives: top-dose activity, negative = toxicity, usual class: cytotoxic; 360,000 tested, 2% active; HT-1080 IDH1 knockdown viability, ATP luminescence, 48 h; AID 686971;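 also: potency is read from the fitted curve at half-maximal effect; 0% = DMSO wells and -100% = cell-free medium wells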
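Assay cells: HT-1080 with IDH1 knockdown, 750 per well, RPMI/5% FBS. Exposure: 48 h at 37 °C following 2 h pre-incubation. Read: CellTiter-Glo luminescence; fitted concentration-response, curve class assigned.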
IL-1B inflam inh – blocks inflammasome-driven IL-1 beta release | THP-1 LPS/ATP IL-1B secretion, AlphaLISA, 16 h; hits give low values | activity change, % at 57.5 µM | 360,000 tested, 4.7% active | AID 743279; in the data active = activity change below about -50%; inconclusive = mostly about -30% to -49%
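THP-1 cells pretreated 1 hr with compounds (up to 57.5 uM final), then stimulated with LPS (250 ng/mL final) plus ATP (1.25 mM final); secreted IL-1B measured by AlphaLISA after 16 hr, decreased signal indicating inhibition.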
* = called active by the depositor; ? = inconclusive; nt = no result given; ! = a repeat was not active; [ ] = dose if it differs, or a comment. Shown are actives, neighbours in structure and some others; about 19% of the full set was active somewhere. Unless noted, calls follow the shape of the dose curve; as a rule, active = well fitted curve in the direction sought with a large enough effect; inconclusive = small, poorly fitted or top-dose-only effect, or another doubt; inactive = no such curve, though single readings can be large; an effect the other way counts as inactive or inconclusive. Unless noted, % is scaled to controls: 0 for no effect and ±100 for the full control effect.

SMILES	TDP1 cell noCPT	HT1080NT lethal	DT40 TDP1 CPT	HT1080 IDH1KD tx	IL-1B inflam inh
COc1ccc(C(=O)c2c3ccc([N+](=O)[O-])cc3[n+]([O-])n2CCCC(N)=O)cc1	21µM*	-30%	9.2µM*	-1%	5
CC(C)(C)OC(=O)N1CCC(Cc2cc(-c3cccnc3)no2)(C(=O)O)CC1	-1%	10%	-2%	9%	33
CCCc1nc2ccccc2c(=O)n1CC(=O)c1ccccc1	-26%	4%	?	-14%	-9
COc1cccc(C(=O)Nc2nc3nc(-c4ccccc4)cc(=O)n3[nH]2)c1	-16%	nt	-2%	nt	nt
O=C(COc1ccc([N+](=O)[O-])cc1Cl)NCCc1ccccc1	?	10%	-15%	17%	4
COc1ccc(S(=O)(=O)N2CCOCC2)cc1NC(=O)c1ccc(S(=O)(=O)N2CCCCC2)cc1	?	2%	12µM*	3%	-15
COc1ccc(CNCCCSc2ncccn2)cc1OC	-18%	-3%	1%	-5%	-8
COc1ccc(C)cc1NC(=O)c1nnn(Cc2cccc(C(F)(F)F)c2)c1N	-21%	-25%	-1%	?	12
O=C(NCc1ccccc1Cl)C1CCCN(c2ncnc3onc(-c4ccc(F)cc4)c23)C1 (stereo not drawn)	16µM*	nt	?	nt	nt
COc1ccc(S(=O)(=O)NCc2cccnc2)cc1Br	5.8µM*	0%	4.6µM*	16µM*	0
COC(=O)[C@@]1(Cc2ccc(OC)cc2)[C@H]2c3cc(C(=O)N4CCCC4)n(CCn4cc([N+](=O)[O-])nc4C)c3C[C@H]2CN1C(=O)c1ccccc1	-5%	7%	1%	7%	0
O=C(Cn1cnc2ccccc2c1=O)N/N=C/c1ccc(Br)cc1	-15%	-2%	1%	1%	-3
Brc1cccc(CN2CCN(c3ncccn3)CC2)c1	-5%	7%	4%	3%	-15
COc1ccc2c(CNCc3cccs3)c(C(=O)O)n(Cc3ccc(F)cc3Cl)c2c1	1.5µM*	nt	7.3µM*	nt	nt
CCOc1ccc(/C=N/NC(=O)c2cc3ccccc3cc2OC)cc1	?	0%	?	12%	-11
C=CCn1c2ccccc2c2nnc(SCC(=O)OCN3C(=O)c4ccccc4C3=O)nc21	-22%	-6%	?	2%	5
Fc1ccc(-c2nc3ccncc3[nH]2)cc1	-14%	-7%	-23%	-4%	-5
O=C(CCOc1ccccc1)N(Cc1cccnc1)c1nc2c(Cl)cccc2s1	2.1µM*	nt	1.3µM*	nt	nt
COc1ccc(C(CCN2CCOCC2)c2c(O)cc(OC)cc2OC)cc1 (stereo not drawn)	?	-1%	?	3%	-5
COc1ccc(Nc2ncc(C(=O)N3CCN(Cc4ccccc4)CC3)c3ccccc23)cc1	?	-1%	18µM*	-13%	-97*
COc1ccc(S(=O)(=O)Nc2ccc(S(=O)(=O)NCC3CCCO3)cc2)cc1 (stereo not drawn)	7%	2%	-10%	0%	-16
CC(C)Cn1cc(NC(=O)N2CCN(c3ccc(F)cc3)CC2)c2ccccc2c1=O	18µM*	nt	15µM*	nt	nt
CC(=O)c1c(C)[nH]c(C(=O)NNC(=O)c2ccc(Br)cc2)c1C	?	-5%	15%	0%	0
N=c1n(CCOc2ccccc2)c2ccccc2n1CCN1CCOCC1	-5%	-1%	-3%	-6%	-19
Cn1c(=O)c2c(-c3ccccc3)n(-c3ccc(N)cc3)cc2n(C)c1=O	15µM*	-12%	?	1%	5
SMILES	TDP1 cell noCPT	HT1080NT lethal	DT40 TDP1 CPT	HT1080 IDH1KD tx	IL-1B inflam inh
CC(=O)Nc1ccc(CN(C)c2c(C)nc3ccc(C(=O)Nc4ccc(Cl)c(Cl)c4)cn23)cc1	?	?	?	?	-53*
COc1ccc2c(C(=O)NCc3ccc4c(c3)OCO4)c(-c3ccc(S(C)(=O)=O)cc3)sc2c1	16µM*	8%	23µM*	7%	49
Cc1ccccc1-c1cc(C(=O)NCc2ccc3c(c2)OCO3)nn1CC1CC(c2cccc([N+](=O)[O-])c2)=NO1 (stereo not drawn)	?	8%	-7%	-6%	-13
O=C(Cc1ccc([N+](=O)[O-])cc1)NCc1ccccn1	2.9µM*	13%	4.6µM*	0%	27
CC(=O)N(C)c1ccc(NC(=O)Nc2ccc(Cl)cc2)cc1	18µM*	-2%	?	0%	-25
Fc1ccc(-n2ncc3c(Nc4ccc(Oc5ccc(Cl)cc5)cc4)ncnc32)cc1	18µM*	nt	?	nt	nt
COc1cc(-c2nc(-c3ccccc3)c(-c3cccs3)[nH]2)cc(OC)c1OC	23µM*	0%	16µM*	?	?
CCOc1ccccc1CN1CCCC(CNS(=O)(=O)c2ccc(OC)cc2)C1 (stereo not drawn)	?	0%	?	-1%	-5
O=C(Nc1ccc(-c2nc3ccccc3o2)c(O)c1)c1cc(-n2cnnc2)ccc1Cl	?	-26%	26µM*	?	-14
O=C(c1ccc(NS(=O)(=O)c2ccc3[nH]c(=O)[nH]c3c2)cc1)N1CCCC(C(F)(F)F)C1 (stereo not drawn)	-5%	-3%	-6%	6%	1
CCCCNc1c(-c2ccc(F)cc2)nc2nc(C)cc(C)n12	?	-29%	?	-20%	16
COc1ccc(OS(=O)(=O)c2c(C)noc2C)cc1	-12%	18%	-16%	9%	-1
COC(=O)C1=C(C(=O)OC)[C@]2([C@@H]3CCCCN[C@@H](Cc4ccccc4)C(=O)N3Cc3ccccc3)C=C[C@H]1O2	13µM*	10%	15µM*	4%	0
CCOC(=O)c1c(C)[nH]c(NC(=O)N2CCOCC2)c1C	?	8%	?	-14%	-7
O=C(CCN1C(=O)/C(=C/c2ccccc2)SC1=S)NCCc1ccc(O)cc1	?	?	16µM*	?	-12
CCOC(=O)[C@H]1[C@H]2COc3ccc(Br)cc3[C@H]2N2C(=O)CN(Cc3ccc(C)cc3)C(=O)[C@@]12C	?	-1%	?	-9%	-59*
CCCOc1ccc(OCCNC2CCCC2)cc1	16µM*	-3%	-21%	0%	-5
Cn1c(-c2ccncc2)nc2cc(C(=O)N[C@H]3CCCCNC3=O)cc(NC(=O)C3CCC3)c21	?	nt	-4%	nt	nt
COc1ccc(CCN2C(=O)CCC2(C)c2nnnn2-c2c(C)cccc2C)cc1OC (stereo not drawn)	-28%	6%	-28%	-2%	20
CCc1cccc(C)c1NC(=O)CCCn1c(=O)c2cccn2c2cccnc21	?	8%	23µM*!	19%	-8
COc1ccc(OCC(=O)NCC(c2ccc(OC)cc2)N2CCCCC2)cc1 (stereo not drawn)	6%	0%	-16%	-1%	0
COc1ccc(CSc2nnc(-c3ccncc3)n2C)cc1F	5%	28%	27%	26%	-6
COc1ncc2nc(-c3ccccc3)c(=O)n(-c3ccccc3)c2n1	33%	nt	-4%	nt	nt
O=C(c1cc(-c2ccco2)nn1-c1cccc(Cl)c1)N1CCCCC1	16µM*	?	16µM*	1%[9.24 µM]	0
